Data on 13 compounds can be found in PubChem BioAssay (NCI).

SMILES strings stand for the structures. This is part of a sample that, as a whole, favours compounds with a hit. Of some 83,000 tested, about 20% had one in any assay.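 A percent growth of 40 corresponds to 60% growth inhibition; 0 means no net growth; -100 means all cells died. Active threshold: below 10.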 Values without a mark were called inactive. Active and inactive are the calls of the source.

What all share (assay): NCI-60 one-dose screen, 48 h (100 = growth as untreated, 0 = no growth, -100 = all killed)
What all share (conditions): 10 µM unless noted

Test [1] concerns DU-145 prostate.
The test system of test [2] is K-562 leukemia.
Test [3] deals with MALME-3M melanoma.
The test system of test [4] is MDA-MB-231 breast.
Test [5] deals with RXF 393 renal.
The test system of test [6] is SF-268 CNS.
Test [7] relates to SF-295 CNS.
Test [8] concerns SF-539 CNS.
The subject of test [9] is UACC-257 melanoma.
In test [10] the test system is M14 melanoma.

`Nc1nn2c(-c3cc4cc(Br)ccc4oc3=O)ccnc2c1N=Nc1ccccc1`: the growth was 37.1% in test [1]; 83.2% in test [2]; 26.2% in [3]; -36.8% (active) in [4]; -53% (active) in [5]; -28.4% (active) in test [6]. In addition, the growth is 9.13% (active) in test [7], -84.4% (active) in test [8], 61.8% in test [9] and 74.9% in test [10].
Regarding `COc1ccc(-c2cc(C(=O)N=Nc3c(O)[nH]c4ccc(Cl)cc34)c3ccccc3n2)cc1`, the growth in [1] is 19%; in [2] it was 64.8%; in test [3] it was 90.1%; in test [4], -44.2% (active); in test [5] it was 133%; in test [6], 68.8%. The growth was 96.7% in [7], 44.8% in [8], 106% in [9] and 76.9% in test [10].
As for `COc1ccccc1NC(=O)N/N=C/c1c[nH]c2ccccc12`, the growth in test [1] was 17.6%; in test [2], 15.4%; in [3], 54.6%; in [4], 52.3%; in test [5], -38.7% (active); in test [6], 30.9%. Moreover, the growth in test [7] was -14.5% (active); in test [8], -11.4% (active); in [9], 54.6%; in test [10], 14.8%.
As to `Cc1nc(N)ncc1-c1ccc2ncnc(N3CCc4cc(F)c(Cl)cc43)c2c1`, the growth in test [1] was 47.3%; in test [2], 61.7%; in [3], 91.9%; in test [4], 35.3%; in [5], 14.6%; in test [6], 45.9%. Moreover, the growth was 84.9% in test [7], 67% in test [8], 105% in test [9] and 102% in [10].
For `Cc1ccc(N=Nc2c(N)nn3c(-c4cc5ccccc5oc4=O)ccnc23)cc1`, the growth in test [1] is 43.7%; in [2], 40.7%; in test [3], 67.1%; in [4], 30.7%; in test [5], 7.4% (active); in test [6], 56.8%. The growth is 57.4% in [7], -3.24% (active) in [8], 90.3% in test [9] and 46.6% in test [10].
`Cc1nn(-c2ccccc2)c2ncn(CC(=O)N/N=C/c3ccccc3O)c(=O)c12`: the growth in [1] is 51.6%; in test [2], 26.5%; in [3], 55.9%; in test [4], 35.9%; in test [5], 42.2%; in [6] it was 38.9%. For the same compound, the growth in test [7] is 24.9%; in test [8] it was 46.7%; in test [9], 54.9%; in test [10], 45.2%.
Take `CCCSc1nnc(-c2c(C)nc3sccn23)o1`: the growth in [1] was 96.7%; in test [2] it was 88.4%; in test [3], 104%; in test [4] it was 74.6%; in test [5], 82.9%; in test [6], 89.1%. Also, the growth in test [7] was 87.1%; in test [8] it was 90.9%; in test [9] it was 93.6%; in [10], 99.6%.
`COc1c2c(cc3c1C(CCc1ccccc1)N(C)CC3)OCO2` (stereo not given): the growth in test [1] was 23.2%; in test [2], 6.06% (active); in [3] it was -65.8% (active); in test [4], -11.7% (active); in test [5], -12.1% (active); in test [6], 23.2%. For the same compound, the growth in test [7] is -70.1% (active); in test [8], -40.2% (active); in [9], 16.6%; in test [10], -26.4% (active).
As for `O=C(CSc1nnc(-c2ccc(-c3nc4ccc(Cl)cc4[nH]3)cc2)o1)Nc1ccc(Cl)cc1`, the growth in test [1] is 6.16% (active); in test [2], 11.2%; in test [3], -23.8% (active); in [4] it was -51.5% (active); in test [5] it was -49% (active); in test [6], 8.68% (active). Also, the growth in test [7] is 27.6%; in [8], -95.3% (active); in [9] it was 3.38% (active); in test [10] it was 1.01% (active).
As for `CCOC(=O)/C(F)=C/C1CC1CCc1ccc(OCC)cc1` (stereo not given), the growth is 50.5% in [1]; 98.3% in test [2]; 89.9% in test [3]; 97.4% in [4]; 96.2% in test [5]; 90.5% in test [6]. The growth in test [7] was 91.1%; in test [8] it was 93%; in test [9], 105%; in test [10], 105%.
For the compound `COc1cc(C2CC(c3ccc(C(F)(F)F)cc3)=Nc3c(N)nc(N)nc3N2)ccc1Oc1nc(Nc2ccc(F)cc2)nc(N(C)C)n1` (stereo not given), the growth was 59.9% in test [1]; 7.52% (active) in test [2]; 65.3% in test [3]; 29.5% in test [4]; 3.99% (active) in test [5]; 53.3% in [6]. For the same compound, the growth was 36.6% in [7], 51.4% in [8], 50.3% in [9] and 28.2% in test [10].
For `COc1cc(C2CC(c3ccc(S(=O)(=O)NCCNc4nc(N(C)C)nc(N5CCOCC5)n4)cc3)=Nc3c(N)nc(N)nc3N2)cc(OC)c1OC` (stereo not given), the growth is 109% in [1]; 92.5% in test [2]; 92.6% in [3]; 80.8% in test [4]; 85.7% in [5]; 89.6% in [6]. Further, the growth in [7] is 94.4%; in [8], 96.8%; in test [9], 99.8%; in test [10] it was 101%.
In the case of `N#Cc1cc(-c2ccnc(Nc3ccc(N4CCN(C5COC5)CC4)cc3)n2)ccc1N1CCCC1`, the growth in test [1] was 51%; in test [2], 42.5%; in [3], 104%; in test [4] it was 65%; in test [5], 9.2% (active); in [6], 50.2%. For the same compound, the growth in [7] is 85.6%; in [8], 46.5%; in test [9] it was 74.4%; in test [10], 71.9%.
